hNpr1 antagonist: human Npr1 receptor antagonism; Potency, µM (titrated, usually from 46.3 µM), most hits filed as inhibitors; P16066; HEK293 hNpr1 GloSensor cGMP, ANP-stimulated luminescence; hit rate 1.6% among 76,000; calls by dose curve; note: nearly all actives have a fitted effect of over 60% in size
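Compound pre-incubated 30 min at room temperature on GloSensor-loaded HEK293 cells stably carrying hNpr1 and the pGS-40F cGMP biosensor. Stimulation uses hNppA at 0.1 nM final; luminescence is taken at baseline and 20 min post-agonist.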
Luciferase inh: blocks purified firefly luciferase enzyme activity. Potency, µM (series often up to 115 µM), hits mostly inhibitors. purified P. pyralis luciferase, luminescence, biochemical. P08659. hit rate 2.5% among 76,000; note: nearly all actives have a fitted effect of over 65% in size
Target sequence (P08659 whole entry, looked up): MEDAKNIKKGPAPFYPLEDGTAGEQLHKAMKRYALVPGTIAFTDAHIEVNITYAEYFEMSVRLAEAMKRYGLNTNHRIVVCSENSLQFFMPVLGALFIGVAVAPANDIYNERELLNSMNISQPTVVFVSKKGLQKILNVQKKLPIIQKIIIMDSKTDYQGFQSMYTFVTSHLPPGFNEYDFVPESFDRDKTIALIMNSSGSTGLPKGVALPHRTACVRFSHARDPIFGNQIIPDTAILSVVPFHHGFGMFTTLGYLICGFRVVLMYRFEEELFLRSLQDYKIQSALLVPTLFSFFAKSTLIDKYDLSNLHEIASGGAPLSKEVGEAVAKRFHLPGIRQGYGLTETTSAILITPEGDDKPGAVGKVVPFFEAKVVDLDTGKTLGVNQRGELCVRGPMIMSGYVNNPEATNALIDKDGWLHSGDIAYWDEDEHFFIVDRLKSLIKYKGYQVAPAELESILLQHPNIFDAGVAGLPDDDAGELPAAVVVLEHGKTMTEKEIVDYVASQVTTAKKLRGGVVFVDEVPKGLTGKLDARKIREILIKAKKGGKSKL
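Luminescence read by CCD imager after adding enzyme (10nM final) to wells holding compound, titrated in qHTS. Substrates 10uM each D-luciferin and ATP; buffer 50mM Tris acetate pH 7.5, 10mM Mg acetate, Tween-20, BSA.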
NIH3T3 tox: NIH 3T3 cell cytotoxicity | NIH 3T3 viability, CellTiter-Glo ATP luminescence, 48-72 h | Potency, µM (doses to about 96.7 µM), hits mostly inhibitors | hit rate 4.3% among 94,000 | AID 1345082; note: nearly all actives have a fitted effect of over 55% in size
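Viability of NIH 3T3 cells after 48 or 72 hr compound treatment at 37 °C was assessed by CellTiter-Glo, with luminescence imaged following a 10 min room-temperature step.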
HEK293 tox: kills HEK 293 cells | HEK 293 viability, ATP luminescence (CellTiter-Glo), 48-72 h | Potency, µM (doses to about 115 µM), actives largely listed as inhibitors | hit rate 6.6% among 94,000 | AID 1345083; note: nearly all actives have a fitted effect of over 60% in size
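Pintool-delivered compounds were incubated with HEK 293 cells (250 cells/well) at 37 degree Celsius for 48 or 72 hr. ATP-dependent luminescence (CellTiter-Glo) then reported remaining viable cells.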
Npr1 antag conf: confirmation of human Npr1 natriuretic peptide receptor antagonists; shares compounds with hNpr1 antagonist; HEK293 hNpr1 cGMP GloSensor luminescence, ANP-stimulated; Potency, µM (titrated, usually from 57.6 µM), usual class: inhibitors; hit rate 76% among 1,400; calls by dose curve; note: nearly all actives have a fitted effect of over 70% in size
NPR2 antag: selectivity test of Npr1 antagonists against human Npr2. shares compounds with hNpr1 antagonist. HEK293 hNpr2 GloSensor cGMP luminescence, CNP-stimulated. Potency, µM (titrated, usually from 57.6 µM), most hits filed as inhibitors. hit rate 67% among 1,400; calls by dose curve; note: nearly all actives have a fitted effect of over 70% in size
FLuc counter: inhibits firefly luciferase, false Npr1 antagonist flag. shares compounds with hNpr1 antagonist. purified FLuc enzyme, luminescence, Km substrate. Potency, µM (doses to about 57.6 µM), hits mostly inhibitors. hit rate 0.7% among 1,400. AID 1347047
GloSensor cGMP: reduces cGMP signal in GloSensor control cells. shares compounds with hNpr1 antagonist. HEK293 GloSensor cGMP, SNP-stimulated, luminescence. Potency, µM (highest dose often 57.6 µM), most hits filed as inhibitors. hit rate 69% among 1,400. AID 1347051; calls by dose curve; note: nearly all actives have a fitted effect of over 70% in size
Of the large screens only hits and unclear results are named; the others gave an inactive call (follow-up assays come after a bar, where shown). Only some compounds are listed: those with a hit (about 11% of all), similar ones and a draw of the others. Unless noted, calls come from the whole dose curve; as a rule, active = well fitted curve in the direction sought with a large enough effect; inconclusive = small, poorly fitted or top-dose-only effect, or another doubt; inactive = no such curve, though single readings can be large; an effect the other way counts as inactive or inconclusive.

COc1ccc(NC(=O)c2ccc3c(c2)NC(C)(CNc2ccccc2)CO3)cn1 (centres undefined)	hNpr1 antagonist 35.5µM, NIH3T3 tox inconclusive, HEK293 tox 44.7µM | Npr1 antag conf 39.6µM | NPR2 antag inconclusive | FLuc counter inactive | GloSensor cGMP inconclusive
O=C(Nc1cccc(-c2nnc3n2CCCC3)c1)c1ccc2ccccc2n1	Luciferase inh inconclusive, HEK293 tox inconclusive
O=C1N(C2CCCCC2)C[C@H]2CN(Cc3ccc(C(F)(F)F)cc3)CCN12	hNpr1 antagonist 12.6µM, NIH3T3 tox inconclusive, HEK293 tox inconclusive | Npr1 antag conf 15.7µM | NPR2 antag 19.8µM | FLuc counter inactive | GloSensor cGMP 15.7µM
CC(C)(C)CC(=O)N1CCCC(C(=O)Nc2cccc(-c3ccc(F)cc3)c2)C1 (centres undefined)	NIH3T3 tox inconclusive, HEK293 tox inconclusive
CC(C)(C)c1ccc(C(=O)N2CCC(c3n[nH]c(=O)n3Cc3ccc(F)cc3)CC2)cc1	hNpr1 antagonist 11µM, NIH3T3 tox inconclusive, HEK293 tox inconclusive | Npr1 antag conf 24µM | NPR2 antag 22µM | FLuc counter inactive | GloSensor cGMP 22µM
O=C(NCC(F)F)C1CCN(c2nc3ncccc3o2)CC1	none (no result: hNpr1 antagonist, Luciferase inh)
Cc1cc(N2CCC(NCc3noc(C)n3)CC2)nc(-c2ccccc2O)n1	NIH3T3 tox inconclusive, HEK293 tox inconclusive
O=C(NCc1ccccc1F)c1ccc2c(c1)CN(Cc1ccncc1)CCO2	hNpr1 antagonist 13µM, HEK293 tox inconclusive | Npr1 antag conf 17µM | NPR2 antag 17µM | FLuc counter inactive | GloSensor cGMP 11µM
O=C1COc2ccc(Nc3ccc(Cl)cc3)nc2CN1Cc1nc2ccccc2s1	hNpr1 antagonist inconclusive, NIH3T3 tox 39.8µM, HEK293 tox 31.6µM | Npr1 antag conf inconclusive | NPR2 antag inconclusive | FLuc counter inactive | GloSensor cGMP inconclusive
COc1cccc(F)c1-c1ncc2c(n1)OCCN(c1cccc(C(F)(F)F)c1)C2=O	NIH3T3 tox inconclusive, HEK293 tox inconclusive
COc1ccc(-c2ccnc3nc(CC(C)C)nn23)cc1OC	NIH3T3 tox inconclusive, HEK293 tox inconclusive
Cc1ccc(CNC(=O)CN2CCCc3nc(C4CC4)ncc3C2=O)cc1	none (no result: hNpr1 antagonist, Luciferase inh)
Cc1nn(C(=O)CCC(=O)N2CCC(CCOc3ccccc3F)C2)c2ccccc12 (centres undefined)	none
CN(C)c1cccc(Oc2nnnn2[C@H]2CO[C@H]3[C@@H]2OC[C@@H]3NC(=O)c2ccccc2)c1	hNpr1 antagonist 12.6µM, HEK293 tox inconclusive | Npr1 antag conf inconclusive | NPR2 antag inconclusive | FLuc counter inactive | GloSensor cGMP inconclusive
O=C1c2c(nc(COc3ccc4c(c3)OCO4)n2Cc2ccccc2)NCCN1Cc1ccccc1F	hNpr1 antagonist inconclusive, NIH3T3 tox inconclusive, HEK293 tox 35.5µM | Npr1 antag conf 24.3µM | NPR2 antag inconclusive | FLuc counter inactive | GloSensor cGMP inconclusive
COCCC(=O)N1CCCC(Cc2nc(C3CCOCC3)no2)C1 (centres undefined)	none | Npr1 antag conf inactive | NPR2 antag inactive | FLuc counter inactive | GloSensor cGMP inactive
O=C(Nc1ccccc1)N[C@H]1CO[C@H]2[C@@H]1OC[C@@H]2Nc1nccc(C2CCCC2)n1	NIH3T3 tox inconclusive
CN1CCC2(C1)CN(Cc1ccccc1)c1ccc(C(=O)NC3CCC(O)CC3)cc12 (centres undefined)	HEK293 tox inconclusive
CN1CCC2(C1)CN(CC1CC1)c1ccc(C(=O)Nc3ccccc3)cc12 (centres undefined)	Luciferase inh inconclusive, NIH3T3 tox inconclusive, HEK293 tox inconclusive
COc1ccc(CN[C@H]2[C@H](O)[C@H](O)C[C@@H]2c2ccccc2)cc1	HEK293 tox inconclusive
CC1(COCC2CC2)COc2ccc(C(=O)Nc3cccnc3)cc2N1 (centres undefined)	hNpr1 antagonist inconclusive, Luciferase inh inconclusive, HEK293 tox inconclusive | Npr1 antag conf inactive | NPR2 antag inactive | FLuc counter inactive | GloSensor cGMP inactive
CN(C)c1cccc(C(=O)N2CCNc3cnc(Nc4cccc(C(F)(F)F)c4)nc3C2)c1	hNpr1 antagonist 16µM, NIH3T3 tox inconclusive, HEK293 tox inconclusive | Npr1 antag conf 22µM | NPR2 antag 24µM | FLuc counter inactive | GloSensor cGMP 19µM
CCCOc1ccccc1C(=O)N1CCc2onc(-c3ccccc3)c2C1	hNpr1 antagonist inconclusive, NIH3T3 tox inconclusive, HEK293 tox inconclusive | Npr1 antag conf inconclusive | NPR2 antag inconclusive | FLuc counter inactive | GloSensor cGMP inactive
COc1ccc(Cl)cc1NC(=O)Cn1c(N(C)Cc2ccccc2)nc(C)cc1=O	NIH3T3 tox inconclusive, HEK293 tox inconclusive
COc1cccc(C(=O)NC2CCN(C(=O)c3ccc(-c4cccs4)cc3)CC2)c1	none (no result: hNpr1 antagonist, Luciferase inh)
Cn1ccnc1CN1C(=O)CO[C@H](c2ccc(NC(=O)COc3ccccc3)cc2)[C@H]1CO	Luciferase inh inconclusive
CCn1c(CO)nnc1C1CC(NC(=O)c2cnc3sccn3c2=O)C1 (centres undefined)	none
CCC1=C(C(=O)OC)C(c2ccccc2F)N2C(CC(=O)N3CCCC3)=CSC2=N1 (centres undefined)	hNpr1 antagonist inconclusive | Npr1 antag conf inactive | NPR2 antag inconclusive | FLuc counter inactive | GloSensor cGMP inconclusive
O=C(c1cc(-c2ccccc2F)cc2c1OCCN2Cc1cccnc1)N1CCC1	hNpr1 antagonist inconclusive, NIH3T3 tox inconclusive, HEK293 tox inconclusive | Npr1 antag conf inconclusive | NPR2 antag inconclusive | FLuc counter inactive | GloSensor cGMP inactive
COc1ccc(-c2ccnc(N[C@H]3CO[C@H]4[C@@H]3OC[C@H]4OC(=O)Nc3cccc(C(C)=O)c3)n2)cc1	hNpr1 antagonist 11.2µM, NIH3T3 tox inconclusive, HEK293 tox inconclusive | Npr1 antag conf 19.3µM | NPR2 antag 21.7µM | FLuc counter inactive | GloSensor cGMP 17.2µM
COc1ccc(C(=O)N2CCC3(CC2)N=C(c2cccc(Br)c2)NO3)c(OC)c1	hNpr1 antagonist 11µM, NIH3T3 tox inconclusive, HEK293 tox inconclusive | Npr1 antag conf 24µM | NPR2 antag 24µM | FLuc counter inactive | GloSensor cGMP 22µM
Cc1oc(-c2ccccc2)nc1CN1CCCC(C(=O)NCCc2noc(-c3ccccc3)n2)C1 (centres undefined)	hNpr1 antagonist 13µM, NIH3T3 tox inconclusive, HEK293 tox inconclusive | Npr1 antag conf inconclusive | NPR2 antag inconclusive | FLuc counter inactive | GloSensor cGMP inconclusive
COc1ccc(N2CCN(c3nc(C(=O)NCc4cccc(C)c4)cs3)CC2)cc1	hNpr1 antagonist 15.8µM, NIH3T3 tox inconclusive, HEK293 tox 17.8µM | Npr1 antag conf 15.3µM | NPR2 antag 15.3µM | FLuc counter inactive | GloSensor cGMP 12.2µM
